# Experimental data taken from publication PMC12670160, “A drug-repurposing screen of FDA- and EMA-approved drugs identifies two NF-κB inhibitors active against eumycetoma” (Journal of Antimicrobial Chemotherapy, 2025).
# Where a name gives a salt, the structure may show the parent alone. Read-outs that look alike come from different tables or passages of the source. The whole screen tested about 5,300 compounds, of which about 130 (2.5%) showed an effect of 50% or more. For the sample, strong results were picked, then their nearest neighbours and some compounds at random. Numbered stars: 1 amine (or outer) side, 2 acyl side, 3 side chain; on linkers, the order of the positions; unused ones are H or OH. Bridge positions count the residues as written; N and C are the ends. Square brackets hold non-standard residues; d marks the D form. Side chains are listed from the residue outwards. Peptide text beside a SMILES is read from it. I, II: the chains in the order shown. * marks the point of attachment. Actinocin(9to1) = Cc1c2oc3c(C)ccc(C(=O)[*:1])c3nc-2c(C(=O)[*:2])c(N)c1=O; X1 = CCC(C)C(N)C1=NC(C(=O)*)CS1; NMeV = CN[C@H](C(=O)O)C(C)C; Orn = NCCC[CH](N)C(=O)O; Sar = CNCC(=O)O
# Tested on: M. mycetomatis strain mm55
# Conditions: primary screen, metabolic activity vs growth control, 96 h, 2 µM, inhibitor
Compound,% viability [%],% viability (Madurella mycetomatis metabolic activity at 2µM (%)) [%]
"CNCCc1c[nH]cn1 [ONC0002580, nalphamethylhistaminedihydrochloride]",77.02,–
"O=C(CC1CC(c2ccc(F)cc2F)=NO1)N1CCOCC1 (stereo not drawn) [ONC0000237, cpsi1306]",89.07,–
"COCCNC(=O)COc1ccc(OCCNC[C@H](O)COc2ccccc2)cc1 [ONC0001450, zd7114]",94.55,–
Cc1ccc2c(Br)cc(Br)c(OC(=O)c3ccccc3)c2n1 [Broxaldine],3.407,–
"CCC(C)C(N)C1=NC(C(=O)NC(CC(C)C)C(=O)NC(CCC(=O)O)C(=O)NC(C(=O)NCCCCC2NC(=O)C(CC(N)=O)NC(=O)C(CC(=O)O)NC(=O)C(Cc3c[nH]cn3)NC(=O)C(Cc3ccccc3)NC(=O)C(C(C)CC)NC(=O)C(CCCN)NC2=O)C(C)CC)CS1 (stereo not drawn) [ONC0003188, bacitracin] (cyclo(DNK([Ile-Glu-Leu-X1])[Orn]IFH); configuration not given here)",113.7,–
"Cc1cn([C@H]2O[C@@H](CO)[C@H](O)[C@@H]2F)c(=O)[nH]c1=O [ONC0004549, clevudine levovir]",61.35,–
"Clc1cccc(Cl)c1N=C1NCCN1 [ONC0004193, clonidine hydrochloride]",96.49,–
"CO[C@H](C(=O)[C@@H](O)[C@@H](C)O)[C@@H]1Cc2cc3cc(O[C@H]4C[C@@H](O[C@H]5C[C@@H](O)[C@H](O)[C@@H](C)O5)[C@@H](O)[C@@H](C)O4)c(C)c(O)c3c(O)c2C(=O)[C@H]1O[C@H]1C[C@@H](O[C@H]2C[C@@H](O[C@H]3C[C@](C)(O)[C@H](O)[C@@H](C)O3)[C@H](O)[C@@H](C)O2)[C@H](O)[C@@H](C)O1 [ONC0003516, plicamycin mithramycin]",50.92,–
"CC(=O)OCC(=O)[C@@]1(O)[C@@H](C)CC2C3CCC4=CC(=O)C=C[C@]4(C)[C@@]3(F)[C@@H](O)C[C@@]21C (stereo partly drawn) [ONC0004050, betamethasone acetate]",111.9,–
"CC(=O)N[C@@H](CS)C(=O)O [ONC0000337, acetylcysteine]",67.99,–
"CC(C)(O)c1ccn2c(-c3ccc(F)c(-c4ccc(F)cc4C#N)c3)cnc2c1F [ONC0001920, tp003]",78.09,–
"Cc1c2oc3c(C)ccc(C(=O)N[C@@H]4C(=O)N[C@H](C(C)C)C(=O)N5CCC[C@H]5C(=O)N(C)CC(=O)N(C)[C@@H](C(C)C)C(=O)O[C@@H]4C)c3nc-2c(C(=O)N[C@@H]2C(=O)N[C@H](C(C)C)C(=O)N3CCC[C@H]3C(=O)N(C)CC(=O)N(C)[C@@H](C(C)C)C(=O)O[C@@H]2C)c(N)c1=O [ONC0002258, actinomycin d] (I: T[dV]P[Sar][NMeV] / II: T[dV]P[Sar][NMeV]; ester I:1-I:C, II:1-II:C; linker I:N-II:N via Actinocin(9to1))",–,100.3
